Assay results from PubChem BioAssay (NCI).
About 79,000 compounds went through this panel and 15% of them were active in at least one assay; those are over-represented in the sample as a whole. Values without a mark were called inactive. Calls of active or inactive are those of the source. Cut-off read from the data, not from the text of the source: active = growth inhibition above about 70%; inactive = the rest.

Test: NCI Yeast Anticancer Drug Screen. Data for the wt1 strain (AID 149);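 note: 0% = growth of vehicle-treated wt1 cultures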
Conditions: S. cerevisiae wt1 strain (SPY 50644) growth inhibition, active compounds read high
Protocol: Growth inhibition of yeast strains with defined genetic alterations is measured as a screen for potential anti-cancer activity. Selected strains with alterations in DNA damage repair or cell cycle control were exposed to compounds and growth inhibition was measured relative to vehicle treated controls. The strain used in this assay is wt1

**Q.** Which results are given for CC(C)(CN1CCCCC1)C(=O)/C=C/c1c(Cl)cccc1Cl?
**A.** growth inhibition (at 1.2 µM): 10%; growth inhibition (at 3.7 µM): 15%; growth inhibition (at 11.0 µM): 32%; growth inhibition (at 33.0 µM): 93% (active); growth inhibition (at 100.0 µM): 97% (active)

**Q.** For NCCCSc1ccccc1, which growth inhibition (at 1.2 µM) is on record?
**A.** -2%

**Q.** And the growth inhibition (at 3.7 µM)?
**A.** -4%

**Q.** And the growth inhibition (at 11.0 µM)?
**A.** -2%

**Q.** And the growth inhibition (at 33.0 µM)?
**A.** -3%

**Q.** What about the growth inhibition (at 100.0 µM) of the same molecule?
**A.** -3%

**Q.** For O=C1/C(=C/c2ccc(Cl)c(Cl)c2)CNC/C1=C\c1ccc(Cl)c(Cl)c1, which growth inhibition (at 1.2 µM) is on record?
**A.** 28%

**Q.** What about the growth inhibition (at 3.7 µM) of the same molecule?
**A.** 25%

**Q.** What about the growth inhibition (at 11.0 µM) of the same molecule?
**A.** 29%

**Q.** And the growth inhibition (at 33.0 µM)?
**A.** 63%

**Q.** And the growth inhibition (at 100.0 µM)?
**A.** 95% (active)

**Q.** What does the source list for O=C(Oc1ccc([N+](=O)[O-])cc1)c1ccc([N+](=O)[O-])cc1?
**A.** growth inhibition (at 1.2 µM): 1%; growth inhibition (at 3.7 µM): 0%; growth inhibition (at 11.0 µM): 3%; growth inhibition (at 33.0 µM): -1%; growth inhibition (at 100.0 µM): 11%

**Q.** For O=C1c2cccc3cccc(c23)C(=O)N1O, which growth inhibition (at 1.2 µM) is on record?
**A.** 3%

**Q.** And the growth inhibition (at 3.7 µM)?
**A.** -1%

**Q.** And the growth inhibition (at 11.0 µM)?
**A.** 7%

**Q.** And the growth inhibition (at 33.0 µM)?
**A.** 24%

**Q.** And the growth inhibition (at 100.0 µM)?
**A.** 86% (active)

**Q.** With CCN(CC)CCC(=O)Nc1ccc2sc3ccccc3c(=O)c2n1 as the molecule, how does the growth inhibition (at 1.2 µM) read?
**A.** -4%

**Q.** What about the growth inhibition (at 3.7 µM) of the same molecule?
**A.** -2%

**Q.** And the growth inhibition (at 11.0 µM)?
**A.** 1%

**Q.** And the growth inhibition (at 33.0 µM)?
**A.** 10%

**Q.** And the growth inhibition (at 100.0 µM)?
**A.** 8%

**Q.** Which results are given for CCC(=O)C1=C(O)c2cc(OC)ccc2CC1C(=O)OC (stereo not given)?
**A.** growth inhibition (at 1.2 µM): 0%; growth inhibition (at 3.7 µM): 5%; growth inhibition (at 11.0 µM): 4%; growth inhibition (at 33.0 µM): 6%; growth inhibition (at 100.0 µM): 19%

**Q.** For O=C(Cc1ccccc1)NNc1nc(NNC(=O)c2ccncc2)nc(Nc2ccc([N+](=O)[O-])cc2)n1, which growth inhibition (at 1.2 µM) is on record?
**A.** -81%

**Q.** And the growth inhibition (at 3.7 µM)?
**A.** 3%

**Q.** What about the growth inhibition (at 11.0 µM) of the same molecule?
**A.** 12%

**Q.** What about the growth inhibition (at 33.0 µM) of the same molecule?
**A.** 19%

**Q.** And the growth inhibition (at 100.0 µM)?
**A.** 17%
